Hits are enriched below; roughly 4.2% of the tested compounds scored in any of these assays.
PLK1 PBD block: inhibitors of human PLK1 polo-box domain binding. P53350. Plk1 PBD binding of FITC phosphopeptide, fluorescence polarization. hit rate 2.8% among 360,000. Potency, µM, inactives show max response, negative = inhibition, actives largely listed as inhibitors. AID 720504; also: series mostly up to about 57 µM; nearly all actives have a fitted effect of over 65% in size
Target sequence (P53350 whole entry, looked up, the tested form may be a part): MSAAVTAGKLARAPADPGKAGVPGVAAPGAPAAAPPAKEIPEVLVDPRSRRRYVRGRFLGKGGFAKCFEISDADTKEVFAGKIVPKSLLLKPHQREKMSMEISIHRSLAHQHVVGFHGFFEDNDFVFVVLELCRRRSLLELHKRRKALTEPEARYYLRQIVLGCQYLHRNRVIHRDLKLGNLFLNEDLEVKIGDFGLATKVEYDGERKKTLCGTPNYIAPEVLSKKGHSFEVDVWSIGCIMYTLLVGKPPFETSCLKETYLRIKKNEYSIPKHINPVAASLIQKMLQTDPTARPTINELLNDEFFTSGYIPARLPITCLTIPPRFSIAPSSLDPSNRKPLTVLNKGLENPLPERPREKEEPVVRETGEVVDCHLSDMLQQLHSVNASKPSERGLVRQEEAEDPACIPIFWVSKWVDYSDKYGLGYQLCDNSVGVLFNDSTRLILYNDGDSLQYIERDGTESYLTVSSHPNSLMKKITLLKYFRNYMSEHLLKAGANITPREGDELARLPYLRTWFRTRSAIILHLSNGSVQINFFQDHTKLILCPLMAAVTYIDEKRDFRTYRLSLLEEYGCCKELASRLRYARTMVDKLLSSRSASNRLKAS
VDR inh: inhibitors of human vitamin D receptor; P11473; VDR-SRC2-3 peptide fluorescence polarization, 2 h; Potency, µM, without a hit: max response, negative = inhibition, hits mostly inhibitors; hit rate 0.93% among 400,000; AID 504847
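After 23 nl compound addition and a short centrifugation, plates sat for 2 hours at ambient temperature; polarization of fluorescence then indicated loss of VDR binding to peptide SRC2-3.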
ALOX12 inh: ALOX12 (human) lipoxygenase inhibition | purified 12hLO, xylenol orange hydroperoxide absorbance | Potency, µM (series often up to 108 µM), for inactives: at the highest dose activity change, negative = inhibition, usual class: inhibitors | hit rate 1.1% among 580,000 | AID 1671190
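Purified human 12hLO (150 nM final) in 25 mM Hepes, 0.01% Triton X-100, pH 7.0 was preincubated 15 min at room temperature with compound. Then 40 uM arachidonic acid was added, 30 min. Hydroperoxide was read by Fe-XO absorbance ratio 573/405 nm.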
Sfp inh: Sfp phosphopantetheinyl transferase inhibition. Q9F4F7. Biochemical Sfp PPTase activity, qHTS. Potency, µM, for inactives: largest response in the series, negative = inhibition, actives largely listed as inhibitors. hit rate 3.5% among 310,000. AID 1490;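 also: the enzyme is Sfp with the accession as filed and its product quenches rhodamine fluorescence; 0% = enzyme reaction without inhibitor and -100% = no enzyme wells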
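Buffer: 50 mM Hepes-Na pH 7.6, 10 mM MgCl2, 0.01% Nonidet P-40, 0.01% BSA. Enzyme 15 nM, pre-exposed to compound 15 min; substrates then added and fluorescence change tracked over 30 min.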
Starred values were filed as active, the others as inactive; i = inactive; u = inconclusive; x = not tested or not shown; [ ] = another dose, or the depositor's remark. Calls follow the shape of the dose curve; as a rule, active = well fitted curve in the direction sought with a large enough effect; inconclusive = small, poorly fitted or top-dose-only effect, or another doubt; inactive = no such curve, though single readings can be large; an effect the other way counts as inactive or inconclusive. Unless noted, % is scaled to controls: 0 for no effect and ±100 for the full control effect; potency is read from the fitted curve at half-maximal effect.

SMILES	PLK1 PBD block	VDR inh	ALOX12 inh	Sfp inh
O=C(NCc1ccc(F)cc1)C1CCC(CNS(=O)(=O)c2ccccc2)CC1 (centres undefined)	27µM*	u	42%	6%
Cc1ccc(S(=O)(=O)c2nc(Nc3ccccc3)sc2Cl)cc1	30µM*	-17%	-14%	15%
CCc1cc(SC#N)cc(C)c1NC(=O)CCl	12µM*	79µM*	-2%	8%
O=c1cc(N2CCCCC2)c(-c2ccccc2)nn1Cc1c(Cl)cccc1Cl	27µM*	-18%	u	u
CCSc1nc(=S)cc(C)[nH]1	27µM*	79µM*	u	22µM*
O=C(NCc1ccco1)[C@@H]1CSC2c3ccccc3C(=O)N21 (some centres undefined)	-27%	13%	-1%	35µM*
CCOc1ccc(C(=S)NC2CCCCC2)cc1OCC	6µM*	40µM*	35µM*	14µM*
CC1NC(=O)NC1CCCCC(=O)O (centres undefined)	11µM*	2%	0%	11%
COc1cccc(NC(=S)NCCN2CCOCC2)c1	-19%	-15%	-24%	5%
CCOC(=O)c1cnc(-n2nc(C)cc2C)nc1Nc1ccccc1OC	x	x	x	12%
Cc1cccc(N=C2Sc3nc4c(C)c(C)ccc4cc3CN2CCN2CCOCC2)c1	-4%	-5%	u	u
O=[N+]([O-])c1cccc(-c2ccc(C(=S)N3CCOCC3)o2)c1	-15%	-13%	5%	20µM*
COc1ccccc1/C=C/C=N/NC(=O)c1ccccn1	-8%	20%	86%	-15%
CCOC(=O)C1CCN(C(=O)c2cn(-c3ccccc3)nc2-c2ccc(Br)cc2)CC1	x	x	-14%	x
CCc1c2c(nc3c(C(C)C)cccc13)-c1cccc(=O)n1C2	x	x	x	50µM*
CN(C)CCCN(C(=O)c1ccc(S(=O)(=O)N2CCc3ccccc3C2)cc1)c1nc2c(F)cccc2s1	0%	5%	u	4%
O=C(Nc1nc(-c2ccccn2)cs1)c1cccc(S(=O)(=O)N2CCOCC2)c1	19µM*	u	-1%	x
CC(=C(CCOC(=O)C(C)C)SSC(CCOC(=O)C(C)C)=C(C)N(C=O)Cc1cnc(C)nc1N)N(C=O)Cc1cnc(C)nc1N	x	x	-7%[22.9 µM]	x
COc1ccc2nc(N3C(=O)C(O)=C(C(=O)c4ccco4)C3c3ccc(OC)c(OC)c3)sc2c1 (centres undefined)	-13%	x	40µM*	x
Cc1cc(Cl)ccc1C(=O)C1CCCN(C(=O)c2cccc(N3CCCC3=O)c2)C1 (centres undefined)	24µM*	u	0%	13%
NC1=NC[C@@H](Cc2ccc(O)cc2)N1CCc1cccc2ccccc12	4%	3%	0%	89µM*
N=C1/C(=C\c2coc3ccc(O)cc3c2=O)C(=O)N=C2SC=CN12	8%	5%	u	u
O=C(CC12CC3CC(CC(C3)C1)C2)N1CCOCC1	3%	0%	-21%	9%
CC(=O)Nc1ccc(NS(=O)(=O)c2ccc3ccccc3c2)cc1	7.5µM*	u	u	17%
Cn1c2nc3ccccc3c-2nc2ccccc21	-7%	x	u	x
SMILES	PLK1 PBD block	VDR inh	ALOX12 inh	Sfp inh
Nc1ncnc2c1ncn2[C@@H]1O[C@H](COP(=O)(O)CP(=O)(O)OP(=O)(O)O)[C@@H](O)[C@H]1O	x	4%	u	56µM*
COc1ccccc1N1CCNC(C)C1=O (centres undefined)	8.4µM*	79µM*	u	1%
N#Cc1ccc(-c2nc3ccc(Br)cn3c2Cc2ccccc2)cc1	-4%	x	u	x
COc1ccc(Cc2ccccc2C(=O)O)cc1	-9%	10%	2%	x
COc1ccc(C2(C(=O)O)CCCC2)cc1	-1%	10%	26%	-5%
CCCC[n+]1ccn(-c2nc3ccccc3nc2[N-]S(=O)(=O)c2cccs2)c1	-4%	5%	139%	35µM*
O=C(O)CSc1c(-c2ccccc2)[nH]c2ccccc12	-8%	8%	1%	0%
CC(C)(C)c1nn(-c2ccccc2)c2[nH]c(=O)c(CNc3ccc4c(c3)OCCO4)cc12	-1%	18%	5%	9%
COC(=O)c1c(N2C(=O)CC(Sc3ncccc3C(=O)O)C2=O)sc(C)c1C (centres undefined)	-15%	26%	6%	89µM*
CCCc1nc2ccc(C(=O)OC)cn2c1Cc1ccc(C)cc1	-12%	x	10µM*	x
Cc1c(-c2ccc(Br)cc2)[n+](=O)c2c(n1[O-])CCCC2	-10%	9%	4%	19%
Cc1occc1C(=O)OCC(=O)c1sc2ccccc2c1C	x	x	32µM*	x
O=C(O)c1cccc(NC(=S)NC(=O)c2ccc(-c3ccccc3)cc2)c1	0%	8%	u	-4%
Cc1nc2cc(NCc3ccccc3O)ccc2n1Cc1ccccc1	3.4µM*	u	21%	-11%
Nn1c(SCc2cn3ccccc3n2)nnc1-c1ccncc1	-12%	1%	-1%	6%
O=C(O)Cc1sc(N/N=C\c2ccncc2)nc1-c1ccccc1	-30%	-16%	-5%	28µM*
CCCOc1ccc(N2C(=O)CC(N3CCCC(C(=O)N4CCCC4)C3)C2=O)cc1 (centres undefined)	-7%	0%	320%	11%
O=C(Nc1cccc(C(F)(F)F)c1)c1cc(-c2ccc[nH]2)n[nH]1	x	x	16µM*	x
O=S(=O)(Nc1c(O)ccc2ccccc12)c1ccccc1	24µM*	u	u	x
Cc1ccccc1N1CC(C(=O)Nc2ccc(S(=O)(=O)N3CCOCC3)cc2)CC1=O (centres undefined)	-11%	41%	-21%	8%
Cc1ccc(C(CC(=O)c2ccc(Cl)cc2)C(=O)O)cc1 (centres undefined)	1%	-9%	2%	10%
BrC(/C=N/Nc1nc(N2CCOCC2)nc(N2CCOCC2)n1)=C/c1ccccc1	-5%	-1%	402%	79µM*
Cc1ccc(C(=O)NCCn2cccc2-c2nc(-c3ccc4c(c3)OCO4)no2)cc1	x	x	45%	x
Cc1ccc(-c2cc(-c3ccccc3)nc(N/N=C/c3cccnc3)n2)cc1	-14%	-3%	6%	x
CC1CCCCN1C(=O)c1cc(Cl)ccc1[N+](=O)[O-] (centres undefined)	-19%	14%	-8%	-4%
SMILES	PLK1 PBD block	VDR inh	ALOX12 inh	Sfp inh
Nc1nonc1OCCc1ccccc1	-9%	-8%	480%	14%
Cc1c(N/C=C(\Cl)C(=O)C(F)(F)F)c(=O)n(-c2ccccc2)n1C	-3%	-12%	u	22µM*
COc1cccc(NC(=O)CSC2=C(C#N)C(c3ccc(C(C)C)cc3)C3=C(CCCC3=O)N2)c1 (centres undefined)	x	x	51%	x
Cc1nc(N2CCN(S(=O)(=O)c3ccccc3C#N)CC2)c2c(-c3cccs3)csc2n1	-4%	-23%	-10%	12%
S=c1nc(-c2cc(Cl)ccc2Cl)[nH][nH]1	15µM*	u	10µM*	50µM*
O=C1NCc2ccccc2CC12CCN(Cc1ccc(Br)cc1)C2 (centres undefined)	x	x	28µM*	x
